Hits are enriched below; roughly 28% of the tested compounds scored in any of these assays.
CYP2C19 activ: cytochrome P450 2C19 (human) activation | P33261 | 96,000 tested, under 10 active | recombinant CYP2C19, luciferin-H EGE luminescence; active compounds read high; 0 = fully inhibited enzyme, 1 = untreated enzyme | activation factor at 5 µM;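 active = activation factor of at least 2 at 5 µM in the primary screen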;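 also: 0 = wells with 2.5 mM tranylcypromine and 1 = vehicle-only wells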
CYP2C9 inhib: human CYP2C9 inhibition; AID 777; inhibition, % at 5 µM; P11712; actives 20% (n = 96,000); CYP2C9 Supersomes, luciferin-H conversion, luminescence;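 active = blocking of liver enzyme CYP2C9 beyond about 50% at 5 µM, limit read from the data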
Pyk2 oligo antag: Pyk2 (human) oligomerization antagonism; Q14289; Q293 cells, Pyk2 FERM NanoBiT luminescence; active compounds read low; z-score (the deposit names both 25 µM and 10 µM); actives 0.83% (n = 99,000); AID 1347419;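 active = Z-score of -3 or lower, scaled per plate to the spread of control and sample wells; inactive = z-score above -3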;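 also: negative z-score means lost luminescence so less FERM oligomerization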
CYP2C9 act: activators of human CYP2C9. P11712. recombinant CYP2C9, luciferin-H conversion, luminescence; active compounds read high; factor 1 = untreated enzyme, 0 = blocked. activation factor at 5 µM. actives 1.4% (n = 96,000). AID 1024;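 active = activation factor of 2 or more for CYP2C9 at a 5 µM dose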;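 also: 0 = sulfaphenazole-blocked wells and 1 = vehicle-only wells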
CYP2C19 inh: blocks human cytochrome P450 2C19. P33261. CYP2C19 Supersomes, luciferin-H EGE luminescence, 30 min. inhibition, % at 5 µM. actives 21% (n = 96,000);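 active = CYP2C19 inhibition above a set limit at 5 µM in the primary screen, cut at about 50% in these data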;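 also: plate controls were negative control wells for no effect and 2.5 mM tranylcypromine positive control for full effect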
* = called active by the depositor; / = no result given.

SMILES	CYP2C19 activ	CYP2C9 inhib	Pyk2 oligo antag	CYP2C9 act	CYP2C19 inh
CC(C)Sc1nnc([C@@H](N)Cc2c[nH]c3ccccc23)o1	0.2	17.5	-0.05	0.8	77.3*
OC1(c2ccc(F)cc2)CC2CCC(C1)N2Cc1nnnn1C1CCCCC1 (stereo not drawn)	0.5	43.1	0.02	0.6	50.3*
COc1ccc(CCNCc2ccncc2)cc1OC	0.3	52.1*	0.02	0.5	65.9*
Cc1ccc(CN2C(=O)NC(=O)C3(Cc4c(nc5ccccn5c4=O)N4CCCCCC43)C2=O)cc1 (stereo not drawn)	1	26.8	-1.56	0.7	1.4
O=C(COc1ccccc1)N1CCN(C/C=C/c2ccccc2)CC1	0.4	70.4*	0.41	0.3	62.7*
COC(=O)c1ccc(N2C(=O)CC(N3CCC(n4c(=O)[nH]c5ccccc54)CC3)C2=O)cc1 (stereo not drawn)	0.4	23.7	1.72	0.8	59.8*
CCOc1ccc(Cc2c(O)[nH]c(=O)[nH]c2=O)cc1	1	-10.5	0.7	1.1	-4.9
OCCN1C2CCC1CC(O)(c1ccc(F)cc1)C2 (stereo not drawn)	0.9	-4.8	0.33	1	6.6
Cc1ccc2cccc(OC(=O)N(C)c3ccccc3)c2n1	0.1	27.6	0.77	0.7	89.8*
CC(=O)Nc1ccccc1OC(=O)N(C)C	1.1	-0.3	-0.37	1	-8.8
CCOC(=O)CNC(=O)CSP(=S)(OCC)OCC	0	69.6*	0.37	0.3	96.4*
CCC(=NCc1ccco1)c1c(O)n(-c2ccccc2)c(=O)[nH]c1=O	0.5	8.4	-0.64	0.9	54.0*
O=C(COc1ccccc1)N1CCN(C2CCCC2)CC1	0.4	1.4	0.3	1	64.3*
O=C(Cc1ccccc1)N1CCN(Cc2c[nH]c3ccccc23)CC1	0.4	46.1	-0.05	0.5	61.5*
CCOP1(=S)Oc2cc3c(cc2C(C(=O)OC)(C(F)(F)F)O1)OCO3 (stereo not drawn)	0	89.1*	-0.5	0.1	98.2*
CCC(=NCc1ccco1)c1c(O)n(-c2ccc(C)cc2)c(=O)[nH]c1=O	0.8	17.7	0.15	0.8	24.2
Cc1ccc(-c2nc3ccccc3c(=O)n2-c2nccs2)cc1	1	14.2	0.15	0.9	2.5
Cc1ccc(N(C)C(=O)Oc2cccc3cccnc23)cc1	0.1	48.7	0.85	0.5	87.1*
O=C(COc1ccc(Cl)cc1)N1CCN(C/C=C/c2ccccc2)CC1	1	23.5	0.89	0.8	4.0
O=C1Nc2ccccc2/C1=C/c1cnc[nH]1	0	92.1*	-0.41	0.1	98.9*
Cc1c(N=Cc2c(O)n(Cc3ccco3)c(=O)[nH]c2=O)c(=O)n(-c2ccccc2)n1C	1	-16.9	-0.36	1.2	-1.3
O=C(Cc1ccccc1)N1CCN(C2CCCC2)CC1	1.1	-18.8	-0.42	1.2	-8.5
CCCCCn1c(=O)c(C(=O)NCc2ccncc2)c(O)c2ccccc21	0.3	73.6*	-0.35	0.3	70.8*
Cc1ccc(C(=O)C2(C)N(O)C(C)C(c3cccs3)=[N+]2[O-])cc1 (stereo not drawn)	0.7	56.0*	-0.68	0.4	29.9
O=C(COc1ccccc1)N1CCN(Cc2c[nH]c3ccccc23)CC1	1	12.0	0.46	0.9	3.3
SMILES	CYP2C19 activ	CYP2C9 inhib	Pyk2 oligo antag	CYP2C9 act	CYP2C19 inh
CC(=NCc1ccco1)c1c(O)n(-c2ccccc2)c(=O)[nH]c1=O	0.4	11.8	-0.05	0.9	56.5*
Cc1cccc(-n2c(-c3ccco3)nc3ccccc3c2=O)n1	1	17.9	-1.23	0.8	2.0
COc1cc(/C=N/NC(=O)CN2CC(c3ccccc3)CC2=O)ccc1OC(=O)N(C)C (stereo not drawn)	1	-24.0	0.1	1.2	-2.8
CC1C(c2cccs2)=[N+]([O-])C(C)(C(=O)c2ccc(F)cc2)N1O (stereo not drawn)	/	/	-0.24	/	/
Cc1ccccc1-n1c(O)c(C=NCCN2CCOCC2)c(=O)[nH]c1=O	1.1	-16.0	0.38	1.2	-7.7
Cc1cc(N2C(=O)CC(N3CCC(n4c(=O)[nH]c5ccccc54)CC3)C2=O)no1 (stereo not drawn)	1	-9.4	0.37	1.1	-2.9
Cc1ccc(N2C(=O)NC(=O)C3(Cc4ccccc4N4CCN(c5ccccc5)CC43)C2=O)cc1 (stereo not drawn)	0.7	48.1	0.4	0.5	30.9
COc1cccc(NC(=O)CN2CC(c3ccccc3)CC2=O)c1 (stereo not drawn)	0.4	-0.4	/	1	61.2*
